Earlier results on 22 molecules are cited in PubChem BioAssay AID977611.

About 3,900 (100%) of roughly 3,900 compounds were called active. Cut-off not given; nearly all actives show Kd up to about 4200 µM. The set was probably picked from earlier hits. Some of the results follow. Numbered stars: 1 amine (or outer) side, 2 acyl side, 3 side chain; on linkers, the order of the positions; unused ones are H or OH. Bridge positions count the residues as written; N and C are the ends. Where a SMILES comes first, the peptide text is derived from it. Non-standard residues stand in square brackets, D forms with d. Square brackets hold non-standard residues; d marks the D form. Residues, ends and D or L forms follow the SMILES beside them. Peptide text beside a SMILES is read from it. [ ]: non-standard residue; d: D form. Thr(P(OH)3+) = C[C@@H](O[P+](O)(O)O)[C@H](N)C(=O)O; Orn(CH(NH2)2) = NC(N)NCCC[C@H](N)C(=O)O; Cha = N[C@@H](CC1CCCCC1)C(=O)O; Orn = NCCC[C@H](N)C(=O)O; X1 = O=C(C[*:1])[*:2]

The data set in a line: PubChem AID 977611. As to conditions: PDB protein-ligand complexes, literature Kd.

For the molecule `CC[C@H](C)[C@H](NC(=O)[C@H](CC(=O)O)NC(=O)[C@H](Cc1ccc(O)cc1)NC(=O)[C@H](C)NC(=O)[C@H](C)NC(=O)CN)C(=O)N[C@@H](CO[P+](O)(O)O)C(=O)N[C@@H](CCC(N)=O)C(=O)N[C@H](C(=O)N[C@@H](Cc1ccccc1)C(=O)N1CCC[C@H]1C(=O)N[C@@H](Cc1ccccc1)C(=O)N[C@@H](C)C(=O)N[C@@H](C)C(=O)O)C(C)C`, where the note is “protein: Breast cancer type 1 susceptibility protein, PDB entry 1t2v”, the equilibrium dissociation constant (Kd) was 400 nM (active).
Take `CSCC[C@H](NC(=O)[C@H](CCCCN)NC(=O)[C@@H](N)CCCCN)C(=O)N[C@H](C(=O)N[C@@H](Cc1ccccc1)C(=O)N[C@@H](CCC(N)=O)C(=O)N[C@H](C(=O)N1CCC[C@H]1C(=O)N[C@H](C(=O)N[C@@H](CC(=O)O)C(=O)N1CCC[C@H]1C(=O)N[C@@H](CC(C)C)C(=O)N[C@@H](CCC(=O)O)C(=O)O)[C@@H](C)O)[C@@H](C)O[P+](O)(O)O)[C@@H](C)O` (H-KKMTFQ[Thr(P(OH)3+)]PTDPLE-OH): for the setting “protein: FHA1 Domain of Rad53, PDB entry 1k3n”, the equilibrium dissociation constant (Kd) is 10200 nM (active).
Consider H-SAVLQKKITDYFHPKK-OH, for which the equilibrium dissociation constant (Kd) (protein: human proliferating cell nuclear antigen(PCNA), PDB entry 1vyj) was 100 nM (active).
Regarding H-SVPIQCTDKTDKQEALFK-OH, the equilibrium dissociation constant (Kd) (protein: human tumor necrosis factor receptor(TRAF3), PDB entry 1l0a) is 23900 nM (active).
In the case of `CCCCCCCCNc1cc(-c2ccc(OC)cc2)nc(N)n1`, the dissociation constant (Kd) (protein: Acetylcholine-binding protein AChBP, PDB entry 4qaa) is 360 nM (active).
As to `O=c1ccn([C@@H]2O[C@H](CO[P+](O)(O)O)[C@@H](O)[C@H]2O)c(=O)[nH]1`, the dissociation constant Kd (protein: Orotidine 5'-phosphate decarboxylase, PDB entry 3w07) is 420000 nM (active).
As to `O=c1ccn([C@H]2C[C@H](O)[C@@H](CO[P+](O)(O)N[P+](O)(O)O[P+](O)(O)O)O2)c(=O)[nH]1`, the dissociation constant Kd (protein: DUTPase, PDB entry 4gv8) is 320 nM (active).
`O=c1ccn([C@@H]2O[C@H](CO[P+](O)(O)N[P+](O)(O)O[P+](O)(O)O)[C@@H](O)[C@H]2O)c(=O)[nH]1`: for the setting “protein: Poly(A) RNA polymerase protein cid1, PDB entry 4nkt”, the dissociation constant (Kd) is 1080 nM (active).
With `C[C@H]1O[C@@H](n2ccc(=O)[nH]c2=O)[C@H](O)[C@@H]1O`, the Kd (protein: GLUCOSYL-3-PHOSPHOGLYCERATE SYNTHASE (GpgS), PDB entry 4de7) is 16000 nM (active).
As to `O=[N+]([O-])c1ccc2c(ccn2[C@H]2C[C@H](O)[C@@H](CO[P+](O)(O)O[P+](O)(O)O[P+](O)(O)O)O2)c1`, the dissociation constant Kd (protein: Ribonucleoside-diphosphate reductase large chain 1, PDB entry 3rsr) was 44000 nM (active).
On to H-EDDDIKQLAAWAT-OH, for which the Kd (protein: Programmed cell death 6-interacting protein, PDB entry 3c3r) is 41000 nM (active).
On to `CC[C@H](C)[C@H](NC(=O)[C@H](Cc1ccc(O)cc1)NC(=O)[C@H](Cc1c[nH]c2ccccc12)NC(=O)[C@H](CC(C)C)NC(=O)[C@H](Cc1c[nH]c2ccccc12)NC(=O)[C@H](CC(N)=O)NC(=O)[C@@H](NC(=O)[C@@H](NC(=O)[C@H](CC(=O)O)NC(=O)[C@H](Cc1ccccc1)NC(=O)[C@H](Cc1c[nH]c2ccccc12)NC(=O)[C@@H](N)CC(N)=O)[C@@H](C)CC)[C@@H](C)O)C(=O)N[C@@H](CCCCN)C(=O)N[C@@H](CCCCN)C(=O)N[C@@H](CCCCN)C(=O)N[C@@H](CCCCN)C(=O)O`, for which the Kd (protein: human fab 4e10, PDB entry 2fx7) was 20 nM (active).
Regarding H-TKIDWNKIA-OH, the equilibrium dissociation constant (Kd) (protein: Protein S100-B, PDB entry 3iqq) is 2900 nM (active).
Regarding H-KIIDTGGGFIL-OH, the Kd (protein: DNA excision repair protein ERCC-1, PDB entry 2jnw) was 780 nM (active).
For `CC[C@H](C)[C@H](NC(=O)[C@H](Cc1c[nH]c2ccccc12)NC(=O)[C@H](CC(=O)O)NC(=O)[C@H](CCC(=O)O)NC(=O)[C@H](CC(C)C)NC(=O)[C@@H](N)Cc1ccc(O)cc1)C(=O)N[C@@H](CCCCN)C(=O)N[C@@H](Cc1ccc(O)cc1)C(=O)N[C@@H](CC(N)=O)C(=O)N[C@@H](CC(N)=O)C(=O)N[C@H](C=O)CCC(N)=O` (H-YLEDWIKYNNQ-aldehyde), the equilibrium dissociation constant (Kd) (protein: FAB F22-4, PDB entry 3ggw) is 2900 nM (active).
Take `CC[C@H](C)[C@H](NC(=O)[C@H](Cc1ccccc1)NC(=O)[C@H](C)N)C(=O)N[C@H](C(=O)N[C@@H](Cc1c[nH]c2ccccc12)C(=O)N[C@@H](CC(C)C)C(=O)N[C@@H](C)C(=O)N[C@@H](CCCNC(N)N)C(=O)N[C@@H](CCCNC(N)N)C(=O)N[C@@H](CC(C)C)C(=O)N[C@@H](CCCCN)C(=O)N[C@@H](CCCCN)C(=O)NCC(=O)N[C@@H](CCCCN)C(=O)N[C@@H](CCCCN)C(=O)O)[C@@H](C)CC` (H-AFIIWLA[Orn(CH(NH2)2)][Orn(CH(NH2)2)]LKKGKK-OH): the Kd (protein: Calmodulin, PDB entry 2lgf) was 2700 nM (active).
As for `CC(C)C[C@H](NC(=O)[C@H](Cc1ccc(O)cc1)NC(=O)[C@@H](CCCCN)NC(=O)[C@@H](CO)NC(=O)[C@H](Cc1ccccc1)NC(=O)[C@H](CC1CCCCC1)NC(=O)[C@H](CC(=O)O)NC(=O)[C@H](CO)NC(=O)[C@@H](N)CCCCN)C(=O)N[C@@H](Cc1c[nH]c2ccccc12)C(=O)N[C@@H](CO)C(=O)N[C@@H](CO)C(=O)N[C@@H](CCCCN)C(=O)O` (H-KSD[Cha]F[dS][dK]YLWSSK-OH), for the setting “protein: human Urokinase plasminogen activator surface receptor(uPAR/CD87), PDB entry 1ywh”, the Kd was 16.4 nM (active).
With H-DEEALKQLAEWVS-OH, the Kd (protein: Programmed cell death 6-interacting protein, PDB entry 3c3o) is 44000 nM (active).
For the molecule `CC(C)C[C@H](NC(=O)[C@@H](NC(=O)CNC(=O)[C@H](Cc1ccc(O)cc1)NC(=O)[C@@H](NC(=O)CNC(=O)[C@@H](NC(=O)[C@H](CCCNC(N)N)NC(=O)[C@H](CCCNC(N)N)NC(=O)[C@H](C)N)[C@@H](C)O)[C@@H](C)O)C(C)C)C(=O)N[C@@H](C)C(=O)N[C@@H](C)C(=O)N[C@@H](Cc1c[nH]c2ccccc12)C(=O)N[C@@H](C)C(=O)N[C@@H](C)C(=O)N[C@@H](C)C(=O)O` (H-A[Orn(CH(NH2)2)][Orn(CH(NH2)2)]TGTYGVLAAWAAA-OH), for the setting “protein: mouse radixin FERM domain, PDB entry 1j19”, the Kd was 16.4 nM (active).
With `CC[C@H](C)[C@H](NC(=O)[C@H](CCC(=O)O)NC(=O)[C@H](CC(N)=O)NC(=O)[C@H](CCC(=O)O)NC(=O)[C@@H](NC(=O)[C@H](Cc1c[nH]c2ccccc12)NC(=O)CNC(=O)[C@H](CO)NC(=O)[C@H](CCC(=O)O)NC(=O)[C@H](CCCCN)NC(=O)[C@H](CO)NC(=O)[C@H](CCCNC(N)N)NC(=O)CN)C(C)C)C(=O)N[C@@H](Cc1ccc(O)cc1)C(=O)N[C@@H](Cc1ccc(O)cc1)C(=O)O` (H-G[Orn(CH(NH2)2)]SKESGWVENEIYY-OH), the Kd (protein: Talin-1, PDB entry 2k00) was 24000 nM (active).
Consider `CC[C@H](C)[C@H](NC(=O)[C@H](CC(=O)O)NC(=O)[C@H](Cc1ccccc1)NC(=O)[C@H](CCCNC(N)N)NC(=O)[C@H](CC(C)C)NC(=O)[C@H](CCCCN)NC(=O)[C@@H](N)CCCCN)C(=O)O` (H-KKL[Orn(CH(NH2)2)]FDI-OH), for which the Kd (protein: Serine/threonine-protein phosphatase PP1-alpha catalytic subunit, PDB entry 3n5u) is 1200 nM (active).
Regarding `CC[C@H](C)[C@@H]1NC(=O)[C@@H](NC(=O)[C@H](Cc2ccccc2)NC(=O)[C@H](Cc2c[nH]c3ccccc23)NC(=O)[C@@H](N)CC(N)=O)CSCC(=O)NCCC[C@@H](C(=O)N[C@@H](Cc2c[nH]c3ccccc23)C(=O)N[C@@H](CC(C)C)C(=O)N[C@@H](Cc2c[nH]c3ccccc23)C(=O)N[C@@H](CCCCN)C(=O)N[C@@H](CCCCN)C(=O)N[C@@H](CCCCN)C(=O)N[C@@H](CCCCN)C(=O)O)NC(=O)[C@H]([C@@H](C)O)NC1=O` (H-NWFCIT[Orn]WLWKKKK-OH; linker 4-7 via X1), the Kd (protein: human fab 4e10, PDB entry 2fx9) was 17 nM (active).
